# In PubChem BioAssay (Tox21):
# A number with no mark means an inactive call. Results filed as inconclusive are left out. Entries that show only a call come without a potency. Active and inactive are the calls of the source. Unless noted, calls come from the whole dose curve.
# How the values were obtained:
# [1] = Nuclear factor erythroid 2-related factor 2/antioxidant responsive element (Nrf2/ARE) small molecule agonists: qHTS cell viability counter screen in human keratinocytes (AID 1919968; active = well fitted curve in the direction sought with a large enough effect in the repeat runs; an effect the other way counts as inactive or inconclusive; note: nearly all actives have a fitted effect of over 55% in size)
# In short: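 HaCaT ARE reporter line, 1,500 cells/well; 5 h settle, 37 C/5% CO2; cpd in DMSO pinned; 23 h exposure; CellTiter-Fluor, 1 h; fluorescence.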
# [2] = Nuclear factor erythroid 2-related factor 2/antioxidant responsive element (Nrf2/ARE) small molecule agonists: luciferase reporter gene qHTS assay in human keratinocytes (AID 1919969); note: nearly all actives have a fitted effect of over 35% in size; note: potency is the fitted concentration of half-maximal effect
# [3] = target: Gonadotropin-releasing hormone receptor (Homo sapiens) (UniProt P30968); test: Human gonadotropin-releasing hormone receptor (GnRHR) small molecule agonists, calcium flux assay in GnRHR-HEK293 cells (AID 1920063); note: nearly all actives have a fitted effect of over 35% in size
# In short: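 GnRHR-HEK293, 1500 cells/well, 18 h 37 C/5% CO2; Ca dye 1 h 37 C; cpd pinned (DMSO), agonist mode; kinetic FL 480/540, 3 min, 1 s reads; 15 conc, n=3.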
# [4] = target: KiSS-1 receptor (Homo sapiens) (UniProt Q969F8); test: Human kisspeptin (KISS1R) small molecule agonists, calcium flux assay in KISS1R-HEK293 cells (AID 1920064; active = well fitted curve in the direction sought with a large enough effect in the repeat runs; an effect the other way counts as inactive or inconclusive)
# In short: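 Stable human KISS1R HEK293 line; 18 h plating, 37 C/5% CO2; calcium dye 1 h 37 C; compound pin transfer; kinetic fluorescence Ex/Em 480/540, 3 min.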
# [5] = p53 small molecule agonists, cell-based qHTS assay with human liver microsomes (AID 1963577)
# In short: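 p53RE-bla cells, 4,000/well, compound added after 5 h, with human liver microsomes 0.5 mg/mL and NADPH 0.5 mg/mL final; 16 h at 37 C, then LiveBLAzer 2 h RT, fluorescence.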
# [6] = p53 small molecule agonists, cell-based qHTS assay with rat liver microsomes (AID 1963578)
# In short: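 p53RE-bla cells, 4,000/well, pre-incubated 5 h, then given compounds plus rat liver microsomes (0.5 mg/mL final) and NADPH (0.5 mg/mL final). Incubation 16 h at 37 C; beta-lactamase reporter read by LiveBLAzer fluorescence after 2 h at room temperature.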
# [7] = p53 small molecule agonists, cell-based qHTS assay with human liver microsomes: qHTS cell viability counter screen (AID 1963579); note: nearly all actives have a fitted effect of over 45% in size
# In short: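 p53RE-bla cells, 4,000/well, dosed 5 hours after plating, with human liver microsomes (0.5 mg/mL final) plus NADPH (0.5 mg/mL final), 16 hours at 37 C. Viability read as CellTiter-Glo luminescence after 30 min at room temperature.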
# [8] = p53 small molecule agonists, cell-based qHTS assay with rat liver microsomes: qHTS cell viability counter screen (AID 1963580); note: nearly all actives have a fitted effect of over 45% in size
# In short: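 In HCT-116 cells carrying a p53 response element-bla reporter, compounds were metabolically activated in situ by rat liver microsomes with NADPH over 16 h. Cell ATP content then served as the cytotoxicity measure.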
# [9] = p53 small molecule agonists, cell-based qHTS assay: qHTS cell viability counter screen (AID 1963581); note: nearly all actives have a fitted effect of over 45% in size
# In short: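 HCT-116 p53RE-bla cells, 4,000/well, plated 5 h before compound pin transfer; 16 h at 37 C; bla substrate 2 h RT; then CellTiter-Glo, 30 min RT, luminescence.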
# [10] = p53 small molecule agonists, cell-based qHTS assay (AID 1963582; active = well fitted activation curve with a large enough effect in the signal ratio in the repeat runs, not every such curve was filed as active; the % refers to the signal ratio)
# In short: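 Reporter line: p53RE-bla. Pre-incubation 5 h, 37 C, 5% CO2; compound (DMSO, pin tool) 16 h, 37 C; B/G FRET substrate 2 h RT; fluorescence intensity read.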
# [11] = target: 5-hydroxytryptamine receptor 2A (Homo sapiens) (UniProt P28223); test: 5-hydroxytryptamine receptor 2A (HTR2A) small molecule antagonists, cell-based qHTS assay (AID 1963586); note: nearly all actives have a fitted effect of over 45% in size; note: potency is the fitted concentration of half-maximal effect
# In short: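 Antagonist-mode intracellular calcium assay: DOI (4 nM) added after 5 min compound pre-incubation at room temperature to dye-loaded HTR2A-CHO cells. Fluorescence followed for 3 min, sampled every second.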
# [12] = target: 5-hydroxytryptamine receptor 2A (Homo sapiens) (UniProt P28223); test: 5-hydroxytryptamine receptor 2A (HTR2A) small molecule agonists, cell-based qHTS assay (AID 1963587); note: nearly all actives have a fitted effect of over 30% in size
# In short: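 HTR2A-CHO cells, plated 18 h at 37 C/5% CO2, dye-loaded 1 h at 37 C; compounds in DMSO added by pin tool (agonist mode). Intracellular calcium flux read as kinetic fluorescence on FDSS over 2 min at 1 s intervals.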
# [13] = target: Muscarinic acetylcholine receptor M1 (Homo sapiens) (UniProt P11229); test: Cholinergic receptor muscarinic 1 (CHRM1) small molecule agonists, cell-based qHTS assay (AID 1963589); note: nearly all actives have a fitted effect of over 35% in size
# In short: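 Human M1 in stable CHO line; 18 h plating, 1 h dye load 37 C; cpd added (agonist mode); Ca2+ fluorescence kinetic read, 1 s intervals; 15 conc, 3 runs.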
# [14] = cAMP Responsive Elements (CRE) small molecule agonists, cell-based qHTS assay (AID 1963590)
# In short: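 HEK 293T CRE-bla, 2,000 cells/well, 18 h preincubation 37 C/5% CO2; cpds (DMSO) pinned, 3 h; LiveBLAzer B/G FRET substrate, 2 h RT.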
# [15] = cAMP Responsive Elements (CRE) small molecule antagonists, cell-based qHTS assay (AID 1963591; active = well fitted inhibition curve with a large enough effect in the signal ratio in the repeat runs, not every such curve was filed as active; the % refers to the signal ratio)
# In short: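 Beta-lactamase reporter read by FRET substrate (LiveBLAzer B/G) after 2 h at room temperature. CRE-bla HEK293T cells had received compound plus 0.25 uM (final) NKH477 for 3 h at 37 °C.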
# [16] = target: Beta-2 adrenergic receptor (Homo sapiens) (UniProt P07550); test: Adrenergic beta2 receptor (ADRB2) small molecule antagonists, cell-based qHTS assay (AID 1963592); note: series mostly up to about 92 µM; nearly all actives have a fitted effect of over 50% in size
# In short: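 Cells (CHO, stable ADRB2 overexpression) incubated 18-20hr at 37C; compounds added from DMSO; agonist mix (1nM isoproterenol, 100uM IBMX, 25uM Ro-20-1724) added; 0.5hr RT; d2-cAMP and anti-cAMP-cryptate added; 1hr RT; 665/615 nm read.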
# [17] = target: Beta-2 adrenergic receptor (Homo sapiens) (UniProt P07550); test: Adrenergic beta2 receptor (ADRB2) small molecule agonists, cell-based qHTS assay (AID 1963593);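 note: CHO cells stably overexpressing human ADRB2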
# In short: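 CHO cells stably over-expressing ADRB2 were plated overnight at 37C, then dosed with compounds plus a stimulation mix containing 100uM IBMX and 25uM Ro-20-1724 for 0.5hr at room temperature. cAMP was measured by HTRF competition, 1hr.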
# [18] = target: D(2) dopamine receptor (Homo sapiens) (UniProt P14416); test: Dopamine D2 receptor (DRD2) small molecule agonists, cell-based qHTS assay (AID 1963594); note: nearly all actives have a fitted effect of over 35% in size
# In short: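 HEK293 cells stably expressing DRD2 were cultured 24 h at 37 C, then given Ro20-1724 (0.1 mM final) and compounds for 10 min at room temperature. NKH477 (200nM) was then added for 30 min. cAMP was read by HTRF.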
# [19] = target: D(2) dopamine receptor (Homo sapiens) (UniProt P14416); test: Dopamine D2 receptor (DRD2) small molecule antagonists, cell-based qHTS assay (AID 1963595; active = well fitted inhibition curve with a large enough effect in the signal ratio in the repeat runs, with a control signal flat; the % refers to the signal ratio)
# In short: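 Antagonist mode in DRD2-HEK293 cells: after compound addition with 0.1 mM Ro20-1724, cells received quinpirole (12 nM) and NKH477 (200 nM) for 30 min at room temperature; HTRF cAMP read after 1 h detection.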
# [20] = target: Muscarinic acetylcholine receptor M1 (Homo sapiens) (UniProt P11229); test: Cholinergic receptor muscarinic 1 (CHRM1) small molecule antagonists, cell-based qHTS assay (AID 1963588); note: nearly all actives have a fitted effect of over 40% in size
# In short: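 CHRM1-CHO calcium-flux assay, antagonist mode. Cells were seeded 18 h, dye-loaded 1 h at 37 C and given compound for 5 min at RT, then acetylcholine was added at 50nM. FDSS fluorescence was read 3 min; 15 concentrations, three runs.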
# 5-hydroxytryptamine receptor 2A (Homo sapiens), sequence (P28223 whole entry, looked up): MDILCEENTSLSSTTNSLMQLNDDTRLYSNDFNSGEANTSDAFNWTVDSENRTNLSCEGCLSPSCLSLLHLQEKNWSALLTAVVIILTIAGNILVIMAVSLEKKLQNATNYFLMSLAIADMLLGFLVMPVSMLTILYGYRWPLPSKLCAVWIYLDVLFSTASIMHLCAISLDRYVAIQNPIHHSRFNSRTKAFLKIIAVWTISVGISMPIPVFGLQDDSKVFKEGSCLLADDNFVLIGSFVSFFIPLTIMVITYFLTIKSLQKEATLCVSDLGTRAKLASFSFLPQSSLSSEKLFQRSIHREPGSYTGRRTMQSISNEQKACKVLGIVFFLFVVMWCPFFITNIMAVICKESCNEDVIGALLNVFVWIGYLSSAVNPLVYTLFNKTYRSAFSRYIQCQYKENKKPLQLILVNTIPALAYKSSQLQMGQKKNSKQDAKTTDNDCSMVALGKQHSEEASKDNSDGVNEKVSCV
# Beta-2 adrenergic receptor (Homo sapiens), sequence (P07550 whole entry, looked up): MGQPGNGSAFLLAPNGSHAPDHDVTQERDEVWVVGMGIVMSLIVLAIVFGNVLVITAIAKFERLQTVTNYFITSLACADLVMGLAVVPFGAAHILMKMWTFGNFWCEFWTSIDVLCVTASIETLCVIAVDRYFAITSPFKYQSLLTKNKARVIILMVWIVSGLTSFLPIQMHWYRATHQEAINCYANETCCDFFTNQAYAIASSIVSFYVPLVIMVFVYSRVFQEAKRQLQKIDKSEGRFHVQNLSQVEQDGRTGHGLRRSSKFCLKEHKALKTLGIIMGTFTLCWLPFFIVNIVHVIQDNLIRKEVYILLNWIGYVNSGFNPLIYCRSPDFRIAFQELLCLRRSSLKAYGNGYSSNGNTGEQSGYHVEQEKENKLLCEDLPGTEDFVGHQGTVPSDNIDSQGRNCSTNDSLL
# D(2) dopamine receptor (Homo sapiens), sequence (P14416 whole entry, looked up): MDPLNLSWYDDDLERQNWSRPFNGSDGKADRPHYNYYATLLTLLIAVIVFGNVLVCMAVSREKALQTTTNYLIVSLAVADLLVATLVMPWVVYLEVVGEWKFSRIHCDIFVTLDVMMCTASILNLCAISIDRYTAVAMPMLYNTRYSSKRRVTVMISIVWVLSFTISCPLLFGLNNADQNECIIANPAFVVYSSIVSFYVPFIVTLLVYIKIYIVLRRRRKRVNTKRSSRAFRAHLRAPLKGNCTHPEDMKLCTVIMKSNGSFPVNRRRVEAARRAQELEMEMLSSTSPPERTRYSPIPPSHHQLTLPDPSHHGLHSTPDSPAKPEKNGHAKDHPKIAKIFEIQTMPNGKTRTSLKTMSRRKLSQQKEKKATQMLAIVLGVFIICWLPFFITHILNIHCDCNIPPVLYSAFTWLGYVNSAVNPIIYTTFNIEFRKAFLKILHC
# Gonadotropin-releasing hormone receptor (Homo sapiens), sequence (P30968 whole entry, looked up): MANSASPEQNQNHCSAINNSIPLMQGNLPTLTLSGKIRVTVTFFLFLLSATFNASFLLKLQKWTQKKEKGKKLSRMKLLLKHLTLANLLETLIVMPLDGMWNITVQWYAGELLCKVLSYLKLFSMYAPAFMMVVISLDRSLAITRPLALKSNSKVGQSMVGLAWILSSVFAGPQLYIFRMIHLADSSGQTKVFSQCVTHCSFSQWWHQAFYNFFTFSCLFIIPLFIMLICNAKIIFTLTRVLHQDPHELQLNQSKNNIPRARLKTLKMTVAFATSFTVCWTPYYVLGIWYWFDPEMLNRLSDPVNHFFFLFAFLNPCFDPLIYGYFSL
# KiSS-1 receptor (Homo sapiens), sequence (Q969F8 whole entry, looked up): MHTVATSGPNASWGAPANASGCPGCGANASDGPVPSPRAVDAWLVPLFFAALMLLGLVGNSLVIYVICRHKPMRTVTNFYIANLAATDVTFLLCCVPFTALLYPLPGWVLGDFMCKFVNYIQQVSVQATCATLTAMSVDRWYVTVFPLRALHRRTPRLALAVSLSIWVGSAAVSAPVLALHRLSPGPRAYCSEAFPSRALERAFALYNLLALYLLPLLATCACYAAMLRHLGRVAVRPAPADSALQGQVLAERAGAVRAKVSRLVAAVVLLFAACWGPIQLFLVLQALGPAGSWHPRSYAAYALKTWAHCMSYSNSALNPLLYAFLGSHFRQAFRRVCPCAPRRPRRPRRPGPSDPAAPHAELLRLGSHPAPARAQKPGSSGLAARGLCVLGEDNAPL
# Muscarinic acetylcholine receptor M1 (Homo sapiens), sequence (P11229 whole entry, looked up): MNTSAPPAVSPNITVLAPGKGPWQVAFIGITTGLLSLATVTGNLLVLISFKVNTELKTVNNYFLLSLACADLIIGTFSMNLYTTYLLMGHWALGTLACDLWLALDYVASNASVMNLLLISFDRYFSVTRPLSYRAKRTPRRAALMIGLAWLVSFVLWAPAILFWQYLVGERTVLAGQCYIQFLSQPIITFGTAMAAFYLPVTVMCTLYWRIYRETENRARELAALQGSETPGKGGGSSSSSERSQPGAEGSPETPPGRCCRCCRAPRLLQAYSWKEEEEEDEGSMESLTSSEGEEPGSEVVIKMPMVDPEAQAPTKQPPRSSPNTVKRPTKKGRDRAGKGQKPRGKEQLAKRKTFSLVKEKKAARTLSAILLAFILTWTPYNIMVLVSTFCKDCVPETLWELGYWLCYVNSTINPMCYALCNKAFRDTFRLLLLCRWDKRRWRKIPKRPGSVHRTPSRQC
SMILES,Potency [1],Potency [2],Potency [3],outcome [4],Potency [5],Potency [6],Potency [7],Potency [8],Potency [9],Potency [10],Potency [11],Potency [12],Potency [13],Potency [14],Potency [15],Potency [16],Potency [17],Potency [18],Potency [19],Potency [20]
COc1cccc(O)c1,inactive,inactive,inactive,inactive,inactive,inactive,inactive,inactive,inactive,inactive,inactive,inactive,inactive,inactive,inactive,inactive,inactive,inactive,inactive,
CCN(CC)c1cccc(C)c1,inactive,inactive,inactive,inactive,inactive,inactive,inactive,inactive,inactive,inactive,inactive,inactive,inactive,inactive,inactive,,,inactive,inactive,inactive
CNC(=O)c1ccccc1,inactive,inactive,inactive,inactive,inactive,inactive,inactive,inactive,inactive,inactive,inactive,inactive,inactive,inactive,,inactive,,inactive,inactive,inactive
Oc1ccc2c(c1)CCC2,inactive,inactive,inactive,inactive,inactive,inactive,inactive,inactive,inactive,inactive,inactive,inactive,inactive,,inactive,inactive,,inactive,inactive,inactive
C=C(C)C(=O)OCCOCC,inactive,54.7 µM (active),inactive,inactive,inactive,inactive,inactive,inactive,inactive,inactive,inactive,inactive,inactive,,inactive,inactive,,inactive,inactive,inactive
CCCC(C)C(=O)OCC (stereo unspecified),inactive,inactive,inactive,inactive,inactive,inactive,inactive,inactive,inactive,inactive,inactive,,,inactive,inactive,,inactive,inactive,inactive,inactive
Cc1cccc(N(C)C(=S)Oc2ccc3c(c2)CCC3)c1,inactive,inactive,inactive,inactive,inactive,inactive,inactive,inactive,inactive,,1.3 µM (active),inactive,inactive,inactive,inactive,inactive,inactive,inactive,,inactive
